The source of these data is PubChem BioAssay.

Molecules are shown by their SMILES. Results with a measured potency or affinity are listed apart. Records with an inconclusive call do not appear. Values without a mark were called inactive. The rule behind the calls is not given here.

The nature of this assay: general cell-killing toxicity readout – plate reader, dry powder samples, cytotoxicity control for PAX8 inhibitor project, dose response (AID 743021). To be noted: cell line, non-specific cytotoxicity counter-screen; series mostly up to 35 µM; activity change, negative = cytotoxicity: at the top concentration. (A counterscreen serves to expose hits that act by an unwanted route or on another target.)
Turning to `CSc1ccc(COC(=O)c2cc([N+](=O)[O-])ccc2N2CCOCC2)cc1`, the “activity change, negative = cytotoxicity” value was -12.9%. For `O=C(Cn1ncc(Cl)c(Cl)c1=O)Nc1ccc2c(c1)OCO2` the value was 4.63%.

Consider `CNC(=O)c1cc(Oc2ccc(NC(=O)Nc3ccc(Cl)c(C(F)(F)F)c3)cc2)ccn1`, for which the “activity change, negative = cytotoxicity” value was 15.6%. In the case of `COc1ccc(C(=O)CN2C(=O)c3ccccc3S2(=O)=O)cc1`, the “activity change, negative = cytotoxicity” value was -18.9%.
